Screening data deposited in PubChem by National Center for Advancing Translational Sciences (NCATS).
Sampled rows, rich in hits. Any-hit rate of the full collection: about 8.7%.
AMA1 RON2 block = inhibitors of Plasmodium falciparum AMA1-RON2 interaction; 0.2% of 360,000 active; AlphaScreen AMA1-biotinylated RON2 peptide binding; Potency, µM (highest dose often 58.2 µM), for the others: at the top dose activity change, negative = inhibition, hits mostly inhibitors;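 also: 0% = vehicle wells and -100% = peptide control; nearly all actives have a fitted effect of over 45% in size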
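AMA1 (3D7) with his tag at 25 nM final met compounds first, then biotinylated RON2 peptide at 25 nM; detection used donor plus acceptor beads, 10 µg/mL apiece, read by AlphaScreen after 30 min at room temperature.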
Pf growth 48h = P. falciparum growth inhibition at 48 hours (one generation). AID 504832. P. falciparum luciferase growth in erythrocytes, 48 h. 5.9% of 310,000 active. Potency, µM (highest dose often 28.7 µM), inactives show top-dose activity change, negative = inhibition, usual class: inhibitors
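Read-out is firefly luciferase luminescence from an integrated reporter in P. falciparum, so falling signal marks reduced parasite growth. Infected erythrocytes were at 2% hematocrit and 0.1% parasitemia (final) in Albumax-supplemented RPMI 1640.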
Vaccinia mCherry = vaccinia inhibition (mCherry reporter). 0.63% of 310,000 active. Vaccinia virus mCherry reporter infection, fluorescence. AID 720579. Potency, µM (doses to about 36.5 µM), inactives show top-dose activity change, negative = inhibition, actives largely listed as inhibitors; calls by dose curve; tested in A549 cells; also: nearly all actives have a fitted effect of over 35% in size
VACV Venus inh = inhibitors of vaccinia virus (Venus reporter); Vaccinia virus Venus reporter expression, fluorescence; 0.46% of 330,000 active; Potency, µM (top dose mostly 36.5 µM), for inactives: top-dose activity change, negative = inhibition, most hits filed as inhibitors; calls by dose curve; tested in A549 cells; also: nearly all actives have a fitted effect of over 30% in size
Pf growth 96h = P. falciparum growth inhibition at 96 hour, primary screen for plastid delayed-death inhibitors; P. falciparum luciferase reporter growth, 96 h; Potency, µM (titrated, usually from 28.7 µM), inactives show top-dose activity change, negative = inhibition, usual class: inhibitors; 6.9% of 320,000 active
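Erythrocytes infected with luciferase-expressing P. falciparum were dispensed at 2% hematocrit and 0.05% parasitemia (final), then incubated with compounds 96 hours at 37 C in 5% CO2. Luminescence after detection reagent addition reported growth.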
The depositor's hits bear a star; i = inactive; ? = inconclusive; . = no result shown; ! = not confirmed by another sample; [ ] = remark or other dose. Unless noted, calls follow the shape of the dose curve; as a rule, active = well fitted curve in the direction sought with a large enough effect; inconclusive = small, poorly fitted or top-dose-only effect, or another doubt; inactive = no such curve, though single readings can be large; an effect the other way counts as inactive or inconclusive. Unless noted, % is scaled to controls: 0 for no effect and ±100 for the full control effect; potency is read from the fitted curve at half-maximal effect.

SMILES | AMA1 RON2 block | Pf growth 48h | Vaccinia mCherry | VACV Venus inh | Pf growth 96h
CCOc1ccc2c(c1)[N+](C)(C)C(C)(C)C=C2C | -2% | 1.2µM* | i | -19% | -24%
COc1ccccc1N(C)S(=O)(=O)c1ccc(Cl)c(C(=O)NC2=NCCS2)c1 | 50% | -22% | -1% | -10% | ?
O=c1[nH]c(C2CCN(S(=O)(=O)c3ccc4c(c3)OCCO4)CC2)nc2c1nnn2Cc1ccc(F)cc1 | -1% | 1.5µM* | ? | -6% | 7%
O=C(C[C@H]1C(=O)N(Cc2ccccc2)C[C@@H]1Cc1ccccc1)Nc1ccccc1 | -10% | 0% | -26% | -21% | 13µM*
CCCC(=O)NCc1ccccc1Cl | -7% | -3% | -17% | 6% | 26%
Cc1ccc2c(CN3CCN(S(=O)(=O)/C=C/c4ccccc4)CC3)cc(=O)oc2c1 | -2%[11.6 µM] | ? | -10% | -11% | 9.3µM*
O=C(CCCC(=O)OCC(=O)c1ccc(Cl)cc1)NC1CCCCC1 | 0% | 23% | -4% | -18% | 12µM*
COc1ccc(N(C)C(=O)c2cn(C3CCCCC3)c(=O)c3c2c2ccccc2n3C)cc1 | . | . | -25% | -21% | .
O=C(O)C1CC(c2cccc(Br)c2)=NO1 (stereo not drawn) | 33% | 3% | -2% | -11% | .
N#C/C(=C\c1c(Oc2ccc(F)cc2)nc2ccccn2c1=O)c1nc2ccccc2s1 | . | . | -10% | 3% | .
C=C(C)Cn1c(=O)c2c(nc3n2CCN3c2cccc(Cl)c2C)n(C)c1=O | -10% | 9.3µM* | . | . | ?
COc1ccc(OC)c(-c2cc(C3CCN(c4cc(Cl)nc(N)n4)CC3)[nH]n2)c1 | -22% | ? | 13µM* | ? | ?
CCOC(=O)N1CCN(C(=O)c2cn(C)c(=O)c3c2c2ccccc2n3C)CC1 | 29% | ? | . | . | .
CC[C@]1(O)C[C@H]2CN(CCc3c([nH]c4ccccc34)[C@@](C(=O)OC)(c3cc4c(cc3OC)N(C=O)[C@H]3[C@@](O)(C(=O)OC)[C@H](OC(C)=O)[C@]5(CC)C=CCN6CC[C@]43[C@@H]65)C2)C1 | . | 0.085µM* | ? | ? | 9.5µM*
CCOC(=O)c1ccc(N/C=C\C(=O)c2cccc(OC)c2)cc1 | -8% | 138% | -4% | -19% | 108%
CC(C)(C)C1CCc2c(sc(NC(=O)c3noc4c3CCCC4)c2C#N)C1 (stereo not drawn) | . | . | -20% | -25% | .
O=C(Nc1ccc(Oc2cccc(C(F)(F)F)c2)nc1)c1ccco1 | 5% | ? | -4% | -21% | 13µM*
COc1ccc(NC(=O)C[C@H]2C(=O)N(Cc3ccccc3)C[C@@H]2Cc2ccccc2)cc1 | -5% | . | -29% | ? | .
CN(Cc1ccccc1F)c1nc(-c2cccs2)nc2ccccc12 | -7% | 9.3µM* | i | 0% | -4%
CCOc1ccc(N(CC)C(=O)c2nn(-c3ccc(OC)cc3)c(=O)c3c2c2ccccc2n3C)cc1 | -1% | 1.5µM* | -20% | -13% | ?
O=c1cc(CN2CCN(C/C=C/c3ccccc3)CC2)c2cc(O)c(-c3ccccc3)cc2o1 | 3% | 0.93µM* | -6% | -10% | 1µM*
COc1ccc(N2CCN(C(=O)c3cn(C4CCCC4)c(=O)c4c3c3ccccc3n4C)CC2)cc1 | 14µM* | . | -17% | -21% | 33%
CCC1CCCCN1CCCNS(=O)(=O)c1ccc2c(c1)oc(=O)n2C (stereo not drawn) | -9% | 12µM* | -24% | -1% | 2.9µM*
COc1cc2c(-c3ccc4[nH]ccc4c3)c(-c3ccc(C#N)cc3)oc(=O)c2cc1OC | 2% | ? | ? | -30% | 4.7µM*
COc1ccc(C2N(C(C)=O)CCCN2S(=O)(=O)c2ccc(C)cc2)cc1 (stereo not drawn) | -18% | ? | -17% | -17% | 20%
SMILES | AMA1 RON2 block | Pf growth 48h | Vaccinia mCherry | VACV Venus inh | Pf growth 96h
COc1cccc(-c2ccnc(-n3ncc(C(=O)NCc4cccnc4)c3C3CC3)n2)c1 | . | . | -17% | -3% | .
CC(C)C[C@H](NC(=O)c1nc[nH]c1C(=O)NC1CCN(C(=O)OC(C)(C)C)CC1)C(=O)OC(C)(C)C | 119% | 1.5µM* | -11% | ? | 2.3µM*
CNC(=S)N1CCN(c2c(F)cc3c(=O)c(C(=O)O)cn(C4CC4)c3c2OC)CC1C (stereo not drawn) | 1% | . | -18%[1.46 µM] | -12% | 13µM*
CCC(C)(C)n1nnnc1C(c1ccc2ncccc2c1)N1CCN(c2nc3ccccc3s2)CC1 (stereo not drawn) | -21% | 5.2µM* | ? | -25% | -9%
COc1ccc(Oc2nc(C(F)(F)F)nc3ccccc23)cc1 | 32% | -15% | . | -23% | 3%
OC(CNCc1ccc2c(c1)OCO2)COc1ccc(F)cc1 (stereo not drawn) | -5% | 1% | . | . | 9%
CCC(=O)C1=C(c2ccc(F)cc2)N(C(=O)CC)n2c(nnc2-c2ccc(OC)cc2)S1 | . | . | -25% | -22% | .
COc1cc(C#Cc2c(-c3cncn3C)n(C)c3ccc(-c4cnc(OC)nc4)cc23)cc(OC)c1 | 7% | ? | ? | ? | 2.6µM*
Cc1cc(C)cc(N(CCC#N)C(=O)CSC2=Nc3ccccc3C3CC=NN23)c1 (stereo not drawn) | 3% | 13µM* | -17% | -9% | 12µM*
CCCC(=O)c1ccc(OC(=O)c2c(-c3ccccc3Cl)noc2C)cc1 | . | . | -12% | -19% | .
COc1ccc(Cl)cc1NC(=O)CSc1nc(-c2ccco2)cc(C(F)(F)F)n1 | . | . | -2%[7.34 µM] | -14%[7.34 µM] | .
CCOC(=O)c1noc2nc(C)n(CC(=O)Nc3cccc(OC)c3)c(=O)c12 | . | . | -12%[7.34 µM] | -14%[7.34 µM] | .
CCOC(=O)c1cccc(NS(=O)(=O)c2c(C)[nH]c(C)c2C(=O)N2CCCC2)c1 | -9% | 3% | . | . | ?
O=C(NCCCc1nc2ccccc2n1CCCOc1ccccc1)C1CCCCC1 | . | . | -13% | -12% | .
COc1cccc(C2CC(c3c(-c4ccccc4)c4cc(Cl)ccc4[nH]c3=O)=NN2S(C)(=O)=O)c1OC (stereo not drawn) | -4% | 7.4µM* | . | ? | .
COC(=O)c1ccc(NC(=O)CSc2cn(CC(=O)N3CCCCCC3)c3ccccc23)cc1 | . | . | -10% | -8% | .
O=C(Nc1cccc2ccccc12)c1cnn2c1NC(=C1CC1)C=C2C(F)F | . | . | -7% | -14% | .
CCCOP(=O)(OCCC)c1nc(-c2ccccc2)oc1NCc1ccccc1 | -13% | 5.9µM* | ? | ? | 3.7µM*
COc1ccc(N2CCN(C(=O)CCS(=O)(=O)c3ccc(OC)cc3)CC2)cc1 | -15% | -2% | i | -7% | 26%
CCN(CC)c1ccc(NS(=O)(=O)c2cc3[nH]c(=O)c(=O)[nH]c3cc2C)c(C)c1 | . | . | 6% | 6% | .
